According to the supplement of paper PMC10720658:
± gives the standard deviation of the averaged measurements.

Each compound was assayed on AEK1 (Tb927.3.2440) (assay: percent reduction in TR-FRET probe signal relative to DMSO control; higher = stronger displacement of ATP-site probe (binding)). Settings: 1 µM; incubation time 1 h.

Row | SMILES | percent reduction in TR-FRET probe signal [%]
1 | CN1CC[C@@H](c2c(O)cc(O)c3c(=O)cc(-c4ccccc4Cl)oc23)[C@@H]1CO.Cl | 4 ± 2.6
2 | CCCNC(=O)Nc1ccc(Oc2ncnc3cc(OC)c(OC)cc23)cc1Cl | -3.67 ± 12
3 | Cc1c(F)cc(C(=O)NC2CC2)cc1-c1ccc(C(=O)NCC(C)(C)C)cn1 | -10 ± 9.6
4 | O=C(NOCC1CC1)c1ccc(F)c(F)c1Nc1ccc(I)cc1Cl | 5.58 ± 12
5 | CC(C)(C)c1cc(/C=C(\C#N)C(N)=S)cc(C(C)(C)C)c1O [Tyrphostin AG 879] | 4.66 ± 0.43
6 | CS(=O)c1ccc(-c2nc(-c3ccc(F)cc3)c(-c3ccncc3)[nH]2)cc1 (configuration not stated) | -6.83 ± 8.7
7 | CC1=C(C(=O)Nc2cc3cn[nH]c3cc2F)C(c2ccc(C(F)(F)F)cc2)CC(=O)N1 (configuration not stated) | -2.47 ± 11
8 | Cc1nc(N)sc1-c1ccnc(Nc2ccc(N3CCOCC3)cc2)n1 | 10.3 ± 6.7
9 | O=C(NC(NC(=S)Nc1ccc(F)c([N+](=O)[O-])c1)C(Cl)(Cl)Cl)C(c1ccccc1)c1ccccc1 (configuration not stated) | 3.75 ± 8.9
10 | O=C(Cc1ccc(-c2ccc(OCCN3CCOCC3)cc2)cn1)NCc1ccccc1 | -1.26 ± 9
11 | O=C(NCc1ccccc1)c1csc(Nc2ccncn2)n1 [Thiazovivin] | 10.4 ± 11
12 | O=C(c1ccc(F)c(F)c1Nc1ccc(I)cc1F)N1CC(O)([C@@H]2CCCCN2)C1 [Cobimetinib (GDC-0973, RG7420)] | 2.36 ± 13
13 | CO[C@H]1C[C@@H]2CC[C@@H](C)[C@@](O)(O2)C(=O)C(=O)N2CCCC[C@H]2C(=O)O[C@H]([C@H](C)C[C@@H]2CC[C@@H](O)[C@H](OC)C2)CC(=O)[C@H](C)/C=C(\C)[C@@H](O)[C@@H](OC)C(=O)[C@H](C)C[C@H](C)/C=C/C=C/C=C/1C [Rapamycin (Sirolimus)] | -8.37 ± 4.2
14 | O=C1c2ccccc2-c2n[nH]c3cccc1c23 | -3.83 ± 17
15 | COc1cc2ncnc(Nc3cccc(Cl)c3F)c2cc1OC(=O)N1CCN(C)C[C@H]1C | 9.77 ± 13
16 | Cc1ccc(-c2nn(C(C)(C)C)c3ncnc(N)c23)cc1 | -1.9 ± 8.7
17 | CCN(CC)CCCCNc1ncc2cc(-c3cc(OC)cc(OC)c3)c(NC(=O)NC(C)(C)C)nc2n1 | -17.7 ± 31
18 | CC(C)[C@H](CO)Nc1nc(Nc2cccc(Cl)c2)c2ncn(C(C)C)c2n1 [Purvalanol A] | 4.44 ± 18
19 | CS(=O)(=O)c1ccc(-c2cnc(N)c(C(=O)Nc3ccccc3)n2)cc1 | 5.23 ± 4.7

Row | SMILES | percent reduction in TR-FRET probe signal [%]
20 | O=c1c(-c2ccc(O)cc2)coc2cc(O)cc(O)c12 [Genistein] | 23.3 ± 20
21 | NC(=O)Nc1cc(-c2cccc(F)c2)sc1C(=O)N[C@H]1CCCNC1 | 48.5 ± 24
22 | Cl.NC(=O)c1cnc(N[C@@H]2CCCC[C@@H]2N)nc1Nc1cccc(-n2nccn2)c1 | -0.93 ± 1.4
23 | O=C(c1cccc(Cl)c1F)N1CCN(Cc2cccc(Nc3nccs3)n2)CC1 | 6.09 ± 13
24 | C=CC(=O)Nc1cccc(Sc2nc(Nc3ccc(N4CCN(C)CC4)cc3)ncc2Cl)c1 | 3.76 ± 18
25 | CO[C@H]1C[C@@H]2CC[C@@H](C)[C@@](O)(O2)C(=O)C(=O)N2CCCC[C@H]2C(=O)O[C@H]([C@@H](C)C[C@@H]2CC[C@@H](OCCO)[C@H](OC)C2)CC(=O)[C@H](C)/C=C(\C)[C@@H](O)[C@@H](OC)C(=O)[C@H](C)C[C@H](C)/C=C/C=C/C=C/1C [Everolimus (RAD001)] | -14.9 ± 8.4
26 | O=C(c1ccc(Nc2nccc(-c3cc4ccccc4s3)n2)cc1)N1CCC(N2CCCC2)CC1 [IKK-16 (IKK Inhibitor VII)] | 4.07 ± 9.4
27 | C[C@H]1[C@H](C)CC[C@]2(C(=O)O)CC[C@]3(C)C(=CC[C@@H]4[C@@]5(C)C[C@@H](O)[C@H](O)[C@@](C)(CO)[C@@H]5CC[C@]43C)[C@H]12 [Asiatic Acid] | -8.28 ± 13
28 | Cc1cc(C(C)Nc2ccccc2)c2nc(N3CCOCC3)cc(=O)n2c1 (configuration not stated) | -4.42 ± 15
29 | CCCCOc1c(C(=O)c2c(F)cc(C)cc2F)cnc2[nH]ncc12 | 0.53 ± 8
30 | Cc1cc(Nc2cc(N3CCN(C)CC3)nc(Sc3ccc(NC(=O)C4CC4)cc3)n2)n[nH]1 [VX-680 (Tozasertib, MK-0457)] | 10.3 ± 20
31 | CCCS(=O)(=O)Nc1ccc(F)c(C(=O)c2c[nH]c3ncc(Cl)cc23)c1F | -8.04 ± 4.3
32 | Cc1nc2c(-c3cnc(N)nc3)nc(N3CCOCC3)nc2n1C(C)C | -5.76 ± 8.3
33 | CCN1CCN(Cc2ccc(Nc3ncc(F)c(-c4cc(F)c5nc(C)n(C(C)C)c5c4)n3)nc2)CC1 | -4.88 ± 6.8
34 | C=CC(=O)Nc1ccc(CN2C(=O)N(c3cc(OC)cc(OC)c3)Cc3cnc(Nc4ccc(N5CCN(C)CC5)cc4)nc32)cc1 | 4.12 ± 14
35 | CN1CCC(Nc2nc(Nc3ccc(Oc4ccccc4)cc3)c3c(=O)[nH]cc(Br)c3n2)CC1 | 35.3 ± 9.5
36 | Nc1nc(N)c2nc(-c3cccc(O)c3)c(-c3cccc(O)c3)nc2n1 | 19.3 ± 26
37 | Oc1ccc(-c2nc(-c3ccc(F)cc3)c(-c3ccncc3)[nH]2)cc1 | -5.77 ± 4
